Results as given in PubChem BioAssay AID588591 (National Center for Advancing Translational Sciences (NCATS), 2011).
The whole screen tested about 390,000 compounds, of which about 4,700 (1.2%) were called active. Where a call stands in place of a potency, no number is given. Roughly 4% stayed inconclusive and do not appear here. The call rests on the fitted dose curve; in most records, active means well fitted inhibition curve with a large enough effect; inconclusive means small, poorly fitted or top-dose-only effect, or another doubt; inactive means no such curve, though single readings can be large or run the other way. This excerpt belongs to a sample that is enriched for actives.

Target: DNA polymerase eta (Homo sapiens) (UniProt Q9Y253)
Sequence (Q9Y253 whole entry, looked up): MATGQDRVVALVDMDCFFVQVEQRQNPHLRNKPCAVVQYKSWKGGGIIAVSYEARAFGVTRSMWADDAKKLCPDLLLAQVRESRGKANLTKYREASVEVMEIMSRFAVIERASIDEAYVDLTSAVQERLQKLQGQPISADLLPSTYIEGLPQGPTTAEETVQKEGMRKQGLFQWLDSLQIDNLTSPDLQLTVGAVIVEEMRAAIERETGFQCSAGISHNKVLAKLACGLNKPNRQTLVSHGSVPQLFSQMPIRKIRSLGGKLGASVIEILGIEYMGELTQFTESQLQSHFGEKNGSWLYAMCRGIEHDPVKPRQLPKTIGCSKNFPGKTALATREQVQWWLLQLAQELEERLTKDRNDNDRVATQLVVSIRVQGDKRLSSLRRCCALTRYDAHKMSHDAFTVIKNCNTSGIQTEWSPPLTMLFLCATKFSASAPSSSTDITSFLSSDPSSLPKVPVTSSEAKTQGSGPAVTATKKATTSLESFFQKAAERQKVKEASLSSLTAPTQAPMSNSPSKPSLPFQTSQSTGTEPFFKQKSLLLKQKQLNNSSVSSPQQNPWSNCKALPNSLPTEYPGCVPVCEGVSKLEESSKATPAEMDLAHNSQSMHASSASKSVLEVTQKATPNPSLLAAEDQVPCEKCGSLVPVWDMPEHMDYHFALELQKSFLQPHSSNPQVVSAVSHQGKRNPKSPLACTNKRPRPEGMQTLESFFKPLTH
Assay: qHTS for Inhibitors of Polymerase Eta
Settings: recombinant Pol eta, fluorescent DNA replication assay; series mostly up to 114 µM
In short: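 Pol eta at 10 nM preincubated with compounds 15 min at room temperature; reaction started with fluorescent substrate (50 nM final) and read kinetically at 0 and 10 min.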
Potency means the concentration at half of the fitted maximal effect.

SMILES | Potency
COc1ccc(Cl)cc1S(=O)(=O)Nc1cccc(C(=O)O)c1 | inactive
CCCN(CCC)CCCNC(=O)Cn1cc2c(n1)-c1c(oc(C(=O)N3CCCC3)c1C)CC2 | inactive
COc1ccc(CCNCc2c(C(=O)O)c(C)n(Cc3cccc(C)c3)c2C)cc1OC | inactive
O=C(CC1C(=O)N(c2ccccc2)C(=O)N1CCc1cccs1)Nc1ccc(F)cc1 (stereo not given) | inactive
O=C(COC(=O)c1ccc([N+](=O)[O-])o1)NC12CC3CC(CC(C3)C1)C2 | 79.4 µM (active)
Cc1ccc(S(=O)(=O)Nc2nc(N)n(-c3ccccc3)n2)cc1 | inactive
CN1CCN(C(=O)c2cnn(-c3ccccc3)c2NC(=O)c2ccc([N+](=O)[O-])cc2)CC1 | inactive
Cc1cc(C)c(NC(=O)CSc2nc3nccnc3c(=O)n2CCc2c[nH]c3ccccc23)c(C)c1 | inactive
O=C(c1ccccc1)c1ccc(OC(=O)N2CCCC2)cc1 | inactive
CN(C(=O)COC(=O)c1cc(-c2ccco2)nc2ccccc12)C1CCS(=O)(=O)C1 (stereo not given) | 6.31 µM (active)
CN1OC(COC(=O)c2ccc(Cl)cc2)CC1c1ccccc1 (stereo not given) | inactive
COc1ccc(Cc2nnc(NC(=O)Cc3cccs3)s2)cc1 | 1 µM (active)
O=C(CSc1nc2ccccc2c(=O)[nH]1)Nc1nc(-c2ccc(Br)cc2)cs1 | 5.01 µM (active)
CCOc1ccc(-c2cc3nc(C4CCN(C(=O)OC(C)(C)C)CC4)c(C(=O)Nc4ccc(C(=O)OC)cc4)cn3n2)cc1 | inactive
Cn1c(=O)c2c(-c3ccccc3Br)n(Cc3ccccc3)cc2n(C)c1=O | inactive
CCc1ccc(S(=O)(=O)Nc2cc3c(C(=O)OCc4ccccc4)c(C)oc3c3ccccc23)cc1 | inactive
O=S(=O)(NCCc1nnc2ccc(SCc3ccc(Cl)cc3Cl)nn12)c1ccccc1 | inactive
COc1cc(/C=C/C(=O)OCC(=O)NC(=O)NCc2ccccc2)ccc1OCC#N | inactive
CC(=O)Nc1cc(C(=O)NCc2ccc(F)cc2)ccc1Sc1ccc(F)cc1 | inactive
Nc1ccc2nc3c(=O)[nH]c(=S)[nH]c3nc2c1 | 1.12 µM (active)
O=C(Nc1nnc(S(=O)(=O)N2CCCCCC2)s1)c1cccc(Br)c1 | inactive
Cc1cc(C)cc(NS(=O)(=O)c2ccc(-c3cc(C)no3)s2)c1 | inactive
O=C(O)c1cccc2c1C(=O)N(C1CCCCC1)C2 | 31.6 µM (active)
CCOC(=O)c1ccc(NC(=O)c2csc3c2CCCCC3)cc1 | inactive

SMILES | Potency
Cc1ccc(Oc2c(C(F)(F)F)oc3c(CN4CCCCC4)c(O)ccc3c2=O)cc1 | inactive
COC(=O)c1ccc2c(c1)N(CC(=O)Nc1ccc(C)c(C)c1)C(=O)c1ccccc1S2 | inactive
O=c1[nH]n(-c2ccc([N+](=O)[O-])cc2)c(=O)c2ccccc12 | 39.8 µM (active)
COc1ccccc1NC(=O)COC(=O)Cc1ccc(S(=O)(=O)N2CCCCC2)s1 | inactive
CCn1c(SCC(=O)NCc2ccco2)nnc1-c1ccc(N)cc1 | inactive
Cc1ccccc1CSc1nc(-c2ccccc2)nc2c1Cc1c(CO)cnc(C)c1O2 | inactive
CCc1ccc(NS(=O)(=O)c2ccc3[nH]cc(C(=O)NCCc4cccc(C)c4)c(=O)c3c2)cc1 | inactive
O=C(NCc1ccco1)c1cnn2c(C(F)(F)F)cc(-c3ccco3)nc12 | inactive
O=C(CSc1oc(-c2ccco2)nc1S(=O)(=O)c1ccc(Cl)cc1)c1ccccc1 | inactive
Cc1ccc(N=C2NC(=O)/C(=C/C=C/c3ccco3)S2)cc1C | 8.91 µM (active)
COc1ccc(S(=O)(=O)N2CCN(CC(=O)N3CCOCC3)CC2)cc1OC | inactive
Cc1cc(OC(C)C(=O)Nc2ccc(S(=O)(=O)Nc3onc(C)c3C)cc2)cc(C)c1Cl (stereo not given) | inactive
Cc1ccc(C)c(Cn2c(=O)n(CCC(=O)NCc3ccc4c(c3)OCO4)c(=O)c3sccc32)c1 | inactive
CCOCCc1c(O)nc(SCC(=O)NCc2ccco2)[nH]c1=O | 15.8 µM (active)
Cc1ccccc1CNC(=O)C(=O)NCC(c1cccs1)S(=O)(=O)c1cccs1 (stereo not given) | inactive
CN(Cc1ccccc1)C(=O)c1cn(C)c2ccc(S(=O)(=O)N3CCCCC3)cc2c1=O | inactive
CCCCOc1ccc(C(=O)Nc2cccc(-c3nc4ccccc4o3)c2C)cc1 | inactive
CCN1C(=O)c2ccccc2Sc2ccc(NC(=O)Cc3ccc(OC)cc3)cc21 | inactive
Cc1cccc(N2CCN(c3ccc(C(=O)O)cc3NC(=O)c3ccccc3F)CC2C)c1 (stereo not given) | inactive
Cc1ccc(/C=C2\CCn3c2nc2cc(C(=O)O)ccc2c3=O)c(C)c1 | 79.4 µM (active)
O=C(C1=C(O)C(=O)N(CCOCCO)C1c1ccccn1)c1cccs1 (stereo not given) | inactive
Cc1ccc(CSc2oc(-c3cccs3)nc2S(=O)(=O)c2ccc(C)cc2)cc1 | inactive
COc1cccc(Cn2c(CNS(=O)(=O)c3ccc(Cl)s3)nc3cccnc32)c1 | inactive
CCCCCn1c(CCCNC(=O)c2ccccc2OC)nc2ccccc21 | inactive

SMILES | Potency
CC(C)C1N=C2c3ccccc3N=C(SCC(=O)c3ccc(O)c(O)c3)N2C1=O (stereo not given) | 2.24 µM (active)
CCOc1cccc2c1N[C@@H](c1ccc(C(=O)O)cc1)[C@H]1CC=C[C@@H]21 | 8.91 µM (active)
O=c1cc2nc(-c3ccccc3)nc(SCCOc3ccc(Cl)cc3)n2[nH]1 | inactive
O=C(CC1N=C2c3ccccc3N=C(SCc3ccc(F)cc3)N2C1=O)NCc1cccs1 (stereo not given) | inactive
O=S(=O)(NCCS(=O)(=O)N1CCN(c2ccccc2)CC1)c1ccc(Cl)cc1 | inactive
Cc1ccc(NC(=O)CSc2nnc3[nH]c(=O)cc(C)n23)cc1Cl | inactive
O=C(CC1N=C2c3ccccc3N=C(SCc3cccc(Cl)c3)N2C1=O)NCc1ccc2c(c1)OCO2 (stereo not given) | inactive
CCOC(=O)c1ccc(N2C(=O)c3n[nH]c(-c4ccco4)c3C2c2ccc(O)cc2)cc1 (stereo not given) | inactive
CCOCCCn1c(SCC(=O)Nc2ccc(CC)cc2)nc2ccccc2c1=O | inactive
COc1ccc(CCNC(=O)c2cc3cccc4c3n2CC(C)S4)c(OC)c1OC (stereo not given) | inactive
CC(=O)c1ccc(S(=O)(=O)N2CCC(Oc3ccc(-n4cnnn4)cc3)CC2)cc1 | inactive
Cc1cc(C)c2nc(SCC(=O)N(C)C3CCS(=O)(=O)C3)cc(C)c2c1 (stereo not given) | inactive
Cc1oc2ccc(O)c(CN3CCOCC3)c2c1C(=O)Nc1cccc(Cl)c1C | inactive
CCCCN(CCCNC(=O)c1cc(Nc2ccccc2OC)nc2ccccc12)c1ccccc1 | inactive
O=C(COC(=O)CSc1ccccc1)Nc1ccc(F)cc1F | inactive
CCOC(=O)C[C@H]1c2ccc(C(F)(F)F)cc2S(=O)(=O)N1c1ccccc1 | inactive
Cc1ccc(-n2c(=O)c3cccnc3n2CC(=O)Nc2ccccc2C(F)(F)F)cc1C | inactive
CCOC(=O)C1CCN(c2nc3c(S(=O)(=O)c4ccc(CC)cc4)nnn3c3ccc(Cl)cc23)CC1 | inactive
O=C(CSc1ccc(/C=N/NC(=O)c2cccc(F)c2)o1)Nc1ccccc1 | inactive
C=CCC(CC=C)(C(N)=O)c1ccccc1 | inactive
Nc1ccc2[nH]c(=S)sc2c1 | 22.4 µM (active)
Cc1ccc2c(c1)c1c(c(=O)n(-c3ccccc3)c(=O)n1CC(=O)c1ccc(Cl)cc1)n2C | inactive
COc1cc(NC(=O)CSc2nc3nc(C)c(Cc4ccc(C)cc4)c(C)n3n2)cc(OC)c1OC | inactive
O=C(CN1CCSc2ccccc21)N1CCN(c2ccccc2)CC1 | inactive

SMILES | Potency
Cc1ccc(CNC(=O)C2CCN(S(=O)(=O)c3ccc4nc5c(c(C(=O)O)c4c3)CC(C)CC5)CC2)cc1 (stereo not given) | inactive
NC(=O)c1c(NC(=O)CSc2nnc(-c3ccco3)n2N)sc2c1CCCC2 | 12.6 µM (active)
CCOc1cccc(CC(=O)N2CCc3c([nH]c4ccccc34)C2c2ccc(F)cc2)c1OCC (stereo not given) | inactive
O=C1CC(c2nnc(Cc3ccc(Cl)cc3)o2)CN1c1ccccc1 (stereo not given) | inactive
CC(C(=O)Nc1ccc(O)c(C(=O)O)c1)N1C(=O)/C(=C/c2cccs2)SC1=S (stereo not given) | 79.4 µM (active)
COc1ccc2oc(C(=O)NCC(Cc3ccccc3)N(C)C)c(C)c2c1 (stereo not given) | inactive
CC(C)c1c(O)nc(SCCOc2ccc(Cl)cc2)[nH]c1=O | inactive
COc1cccc(-n2c(=O)c3c(C)c(C(=O)N(C)C)sc3n(Cc3cccc(C)c3)c2=O)c1 | inactive
COc1ccc(C(=O)CSc2c(C(C)C)cnc3c2c(=O)n(C)c(=O)n3C)cc1 | inactive
Cn1c(SCC(=O)N2CCCc3ccccc32)ncc(C(=O)Nc2ccc(F)cc2)c1=O | inactive
COc1ccc(NC(=O)COCc2cc(-c3ccco3)on2)cc1 | inactive
COC(=O)c1sc(-c2ccc(C(C)(C)C)cc2)cc1NC(=O)/C=C/C(=O)O | 79.4 µM (active)
COc1cccc(-c2cc(C(=O)Nc3ccc(C)cc3)[nH]n2)c1 | inactive
CC(=O)OC1=C(C(C)=O)N(Cc2ccccc2)S(=O)(=O)c2ccccc21 | inactive
COc1cc(Cl)c(NC(=O)CC(C)S(=O)(=O)c2cc3c(cc2C)NC(=O)CO3)c(OC)c1 (stereo not given) | inactive
O=C(Nc1ccc(F)cc1)c1cccnc1N1CCOCC1 | inactive
CCCNC(=O)CCC(=O)N1Cc2ccccc2Oc2ncccc21 | inactive
COc1ccc(OC)c(NC(=O)/C=C/c2ccc(C)o2)c1 | inactive
CCCC(=O)N1CCN(c2nc3c(OC)ccc(C)c3s2)CC1 | inactive
CCOC(=O)c1cc(OC(=O)c2ccccc2Cl)n(-c2ccccc2)n1 | inactive
CCc1ccccc1NC(=O)Cn1c(=O)n(CC2CCC(C(=O)NCCc3ccccc3)CC2)c(=O)c2ccccc21 (stereo not given) | inactive
Cc1c(Cl)cnc(NC(=O)COC(=O)C2CCCC2)c1Cl | 35.5 µM (active)
COCCNC(=O)CSc1c(C)cnc2c1c(=O)n(C)c(=O)n2C | inactive
